# In PubChem BioAssay (NCATS):
# Inconclusive results are not listed. A call without a number means that no potency is given here. Activity calls are given as the source filed them. Calls follow the shape of the dose curve; as a rule, active = well fitted curve in the direction sought with a large enough effect; inconclusive = small, poorly fitted or top-dose-only effect, or another doubt; inactive = no such curve, though single readings can be large; an effect the other way counts as inactive or inconclusive.
# Key:
# [1] = qHTS of pediatric cancer cell lines to identify multiple opportunities for drug repurposing: Primary screen for OHS-50 cells (AID 1347103); also: nearly all actives have a fitted effect of over 40% in size
# Outline: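 Cells (500-1,000/well) rested 5 h, then received compounds for 48 h; metabolically active cells were measured by CellTiter-Glo luminescence. Final concentrations spanned up to 46 µM (MIPE, 11-point) or 0.59 nM-46 µM (NPC, 8-point) in primary screens, 11-point in follow-ups.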
# [2] = qHTS of pediatric cancer cell lines to identify multiple opportunities for drug repurposing: Primary screen for RD cells (AID 1347104); also: nearly all actives have a fitted effect of over 55% in size; also: potency is read from the fitted curve at half-maximal effect
# Outline: (§1)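 Viability was measured as metabolically active cells after 48 hours of treatment, read by CellTiter-Glo luminescence. Compounds were tested at multiple final concentrations, giving concentration-response curves.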
# [3] = qHTS of pediatric cancer cell lines to identify multiple opportunities for drug repurposing: Primary screen for MG 63 (6-TG R) cells (AID 1347105); also: nearly all actives have a fitted effect of over 50% in size
# Outline: as §1
# [4] = qHTS of pediatric cancer cell lines to identify multiple opportunities for drug repurposing: Primary screen for control Hh wild type fibroblast cells (AID 1347106);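 also: series mostly up to about 46 µM; a drop in luminescence marks cytotoxicity and a rise apparent proliferation; nearly all actives have a fitted effect of over 55% in size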
# Outline: (§2)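 Viability after 48 h compound treatment at 37C, 500-1,000 cells/well, read as ATP luminescence with CellTiter-Glo. Primary screens used 11-point (MIPE, 0.78 nM-46 µM) or 8-point (NPC, 0.59 nM-46 µM) final concentrations; follow-up screens used 11-point dilutions.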
# [5] = qHTS of pediatric cancer cell lines to identify multiple opportunities for drug repurposing: Primary screen for Rh30 cells (AID 1347107); also: series mostly up to about 46 µM; nearly all actives have a fitted effect of over 75% in size
# Outline: as §2
# [6] = qHTS of pediatric cancer cell lines to identify multiple opportunities for drug repurposing: Primary screen for Rh41 cells (AID 1347108); also: nearly all actives have a fitted effect of over 70% in size; also: potency is read from the fitted curve at half-maximal effect
# Outline: as §1
# [7] = qHTS of pediatric cancer cell lines to identify multiple opportunities for drug repurposing: Confirmatory screen for NB1643 cells (AID 1347109); also: nearly all actives have a fitted effect of over 45% in size
# Outline: as §2
# [8] = qHTS of pediatric cancer cell lines to identify multiple opportunities for drug repurposing: Confirmatory screen for A673 cells (AID 1347110);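 also: cells exposed to compound for 48 h before the viability read; nearly all actives have a fitted effect of over 65% in size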
# Outline: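 Cells plated at 500-1,000/well were treated five hours later with multi-point dilutions up to 46 µM final. After two days, CellTiter-Glo was added and luminescence read.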
# [9] = qHTS of pediatric cancer cell lines to identify multiple opportunities for drug repurposing: Confirmatory screen for BT-12 cells (AID 1347112); also: nearly all actives have a fitted effect of over 55% in size
# Outline: as §2
# [10] = qHTS of pediatric cancer cell lines to identify multiple opportunities for drug repurposing: Confirmatory screen for DAOY cells (AID 1347114); also: nearly all actives have a fitted effect of over 65% in size
# Outline: (§3)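 Viability measured as metabolically active cells via CellTiter-Glo luminescence following 48 hours of compound exposure, 11-point dilutions in confirmatory testing. 500-1,000 cells/well plated 5 hours before dosing; controls were DMSO and 2.3 µM bortezomib.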
# [11] = qHTS of pediatric cancer cell lines to identify multiple opportunities for drug repurposing: Confirmatory screen for NB-EBc1 cells (AID 1347115);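 also: cells exposed to compound for 48 h before the viability read; nearly all actives have a fitted effect of over 45% in size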
# Outline: as §2
# [12] = qHTS of pediatric cancer cell lines to identify multiple opportunities for drug repurposing: Confirmatory screen for SJ-GBM2 cells (AID 1347116); conditions: outcome: dose series up to 45.9 µM; also: nearly all actives have a fitted effect of over 60% in size
# Outline: as §3
# [13] = qHTS of pediatric cancer cell lines to identify multiple opportunities for drug repurposing: Confirmatory screen for MG 63 (6-TG R) cells (AID 1347119); also: nearly all actives have a fitted effect of over 55% in size
# Outline: as §2
# [14] = qHTS of pediatric cancer cell lines to identify multiple opportunities for drug repurposing: Confirmatory screen for U-2 OS cells (AID 1347122); also: nearly all actives have a fitted effect of over 65% in size
# Outline: as §2
# [15] = qHTS of pediatric cancer cell lines to identify multiple opportunities for drug repurposing: Confirmatory screen for Rh41 cells (AID 1347123);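 also: 48 h compound exposure; nearly all actives have a fitted effect of over 60% in size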
# Outline: as §2
compound,measurement,setting,value
O=C1c2ccccc2C(=O)c2ccccc21,Potency,[1],inactive
same,Potency,[2],inactive
same,Potency,[3],inactive
same,outcome,[4],inactive
same,outcome,[5],inactive
NNc1ccccc1,Potency,[1],inactive
same,Potency,[2],inactive
same,Potency,[3],inactive
same,outcome,[4],inactive
same,outcome,[5],inactive
[N-]=[N+]=CC(=O)OC[C@H](N)C(=O)O,Potency,[1],inactive
same,Potency,[2],inactive
same,Potency,[3],inactive
same,outcome,[4],inactive
same,outcome,[5],inactive
Nc1nc(N)nc(NC2CC2)n1,Potency,[1],inactive
same,Potency,[2],inactive
same,Potency,[3],inactive
same,outcome,[4],inactive
same,outcome,[5],inactive
same,Potency,[6],inactive
COc1cc(CC(C)N)cc(OC)c1OC (stereo not drawn),Potency,[1],inactive
same,Potency,[2],inactive
same,Potency,[3],inactive
same,outcome,[4],inactive
same,outcome,[5],inactive
same,Potency,[6],inactive
NC(=O)c1cc([N+](=O)[O-])cc([N+](=O)[O-])c1,Potency,[1],inactive
same,Potency,[2],inactive
same,Potency,[3],inactive
same,outcome,[4],inactive
same,outcome,[5],inactive
CCC1(c2ccccc2)C(=O)N(COC)C(=O)N(COC)C1=O,Potency,[1],inactive
same,Potency,[2],inactive
same,Potency,[3],inactive
same,outcome,[4],inactive
same,outcome,[5],inactive
same,Potency,[6],inactive
CCN(CC)C(=O)[C@@H]1C=C2c3cccc4[nH]cc(c34)C[C@H]2N(C)C1,Potency,[1],inactive
same,Potency,[2],inactive
same,Potency,[3],inactive
same,outcome,[4],inactive
same,outcome,[5],inactive
CNCC(=O)c1ccc(O)c(O)c1,Potency,[1],inactive
same,Potency,[2],inactive
same,Potency,[3],inactive
same,outcome,[4],inactive
same,outcome,[5],inactive
same,Potency,[6],inactive
COC1CC(=C(c2cccs2)c2cccs2)C[N+](C)(C)C1 (stereo not drawn),Potency,[1],inactive
same,Potency,[3],inactive
same,outcome,[4],inactive
same,outcome,[5],inactive
Clc1ccccc1N1CCNCC1,Potency,[1],inactive
same,Potency,[2],inactive
same,Potency,[3],inactive
same,outcome,[4],inactive
same,outcome,[5],inactive
same,Potency,[6],inactive
COc1cc(OC)c(OC)cc1C=O,Potency,[1],inactive
same,Potency,[2],inactive
same,Potency,[3],inactive
same,outcome,[4],inactive
same,outcome,[5],inactive
same,Potency,[6],inactive
C=C(C)[C@H]1CN[C@H](C(=O)O)[C@H]1CC(=O)O,Potency,[1],inactive
same,Potency,[2],inactive
same,Potency,[3],inactive
same,outcome,[4],inactive
same,outcome,[5],inactive
same,Potency,[6],inactive
C[C@]12CC[C@H]3[C@@H](CC[C@@]45O[C@H]4C(O)=C(C#N)C[C@]35C)[C@H]1CC[C@H]2O,Potency,[1],inactive
same,Potency,[2],29.6 µM (active)
same,outcome,[4],inactive
same,Potency,[6],20.9 µM (active)
C[C@H](N)C(=O)c1ccccc1,Potency,[1],inactive
same,Potency,[3],inactive
same,outcome,[4],inactive
same,outcome,[5],inactive
CCC(C)C(C)(COC(N)=O)COC(N)=O (stereo not drawn),Potency,[1],inactive
same,Potency,[2],inactive
same,Potency,[3],inactive
same,outcome,[4],inactive
same,outcome,[5],inactive
same,Potency,[6],inactive
CC(C(=O)c1ccccc1)N(C)C (stereo not drawn),Potency,[1],inactive
same,Potency,[3],inactive
same,outcome,[4],inactive
same,outcome,[5],inactive
O=C1OC(CCN2CCCCC2)OC1(c1ccccc1)c1ccccc1 (stereo not drawn),Potency,[1],inactive
same,Potency,[2],inactive
same,outcome,[4],inactive
same,outcome,[5],inactive
COc1ccc2c(c1OC)C(=O)O[C@H]2[C@@H]1c2cc3c(cc2CCN1C)OCO3,Potency,[1],inactive
same,Potency,[2],inactive
same,Potency,[3],inactive
same,outcome,[4],inactive
same,outcome,[5],inactive
same,Potency,[6],inactive
COc1ccc2c3c1O[C@H]1[C@H](O)CC[C@H]4[C@@H](C2)N(C)CC[C@@]341,Potency,[1],inactive
same,Potency,[3],inactive
same,outcome,[4],inactive
same,outcome,[5],inactive
CCN[C@@H](C)Cc1cccc(C(F)(F)F)c1,Potency,[1],inactive
same,Potency,[2],inactive
same,Potency,[3],inactive
same,outcome,[4],inactive
same,outcome,[5],inactive
same,Potency,[6],inactive
Nc1ccc([As](=O)(O)O)cc1,Potency,[1],inactive
same,Potency,[2],inactive
same,Potency,[3],inactive
same,outcome,[4],inactive
same,outcome,[5],inactive
same,Potency,[6],inactive
CC(C)c1cccc(C(C)C)c1O,Potency,[1],inactive
same,Potency,[3],inactive
same,outcome,[4],inactive
same,outcome,[5],inactive
CN1CC[C@]23c4c5ccc(O)c4O[C@H]2[C@@H](O)C=C[C@H]3[C@H]1C5,Potency,[1],inactive
same,Potency,[3],inactive
same,outcome,[4],inactive
same,outcome,[5],inactive
CC(C)N(CCC(C(N)=O)(c1ccccc1)c1ccccn1)C(C)C (stereo not drawn),Potency,[1],inactive
same,Potency,[3],inactive
same,outcome,[4],inactive
same,outcome,[5],inactive
CC(C)=CC1C(C(=O)OCN2C(=O)C3=C(CCCC3)C2=O)C1(C)C (stereo not drawn),Potency,[1],inactive
same,Potency,[3],inactive
same,outcome,[4],inactive
same,outcome,[5],inactive
CCOP(=S)(OCC)Oc1ccc2c(C)c(Cl)c(=O)oc2c1,Potency,[1],inactive
same,Potency,[2],inactive
same,Potency,[3],inactive
same,outcome,[4],inactive
same,outcome,[5],inactive
same,Potency,[7],inactive
same,Potency,[8],inactive
same,Potency,[9],inactive
same,Potency,[10],inactive
same,Potency,[11],inactive
same,outcome,[12],inactive
same,outcome,[13],inactive
same,Potency,[14],inactive
same,Potency,[15],inactive
NC(=O)CS(=O)C(c1ccccc1)c1ccccc1 (stereo not drawn),Potency,[1],inactive
same,Potency,[3],inactive
same,outcome,[4],inactive
same,outcome,[5],inactive
c1ccc(N2CCNCC2)cc1,Potency,[1],inactive
same,Potency,[2],inactive
same,Potency,[3],inactive
same,outcome,[4],inactive
same,outcome,[5],inactive
same,Potency,[6],inactive
CC(Cc1ccccc1)NCCn1cnc2c1c(=O)n(C)c(=O)n2C (stereo not drawn),Potency,[1],inactive
same,Potency,[3],inactive
same,outcome,[4],inactive
same,outcome,[5],inactive
COC(=O)C(Cl)C(=O)OC,Potency,[1],inactive
same,Potency,[3],inactive
same,outcome,[4],inactive
same,outcome,[5],inactive
